# From paper PMC8384837, “Expanding the binding specificity for RNA recognition by a PUF domain”
# Assays:
# Assay in all cases: yeast three-hybrid, YBZ-1, SC-Leu-His + 0.5 mM 3-AT, 4 days
# Conditions in all cases: tags: N-Gal4 AD-HA kept; label: inside an RPR1-promoter hybrid RNA with tandem MS2 sites; ssRNA
# PUM1 PUF domain R1-KWS = PUM1 PUF domain R1-KWS (Homo sapiens, UniProt Q14671 828-1176, S863K;R864W;Q867S)
# In short: (§1)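 Each repeat of the Pumilio-1 PUF domain was randomized at its three base-contacting residues, and these libraries were co-expressed from a centromeric plasmid with matching RNA elements in strain YBZ-1. After four days on SC-Leu (input) or SC-Leu-His + 0.5 mM 3-AT (selection), the repeat regions were PCR-amplified and Illumina-sequenced. The interaction score compares variant frequency between input and selection as a log change, computed in log2 with a pseudocount of 1 for absent variants.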
# PUM1 PUF domain R1-KAN = PUM1 PUF domain R1-KAN (Homo sapiens, UniProt Q14671 828-1176, S863K;R864A;Q867N)
# In short: as §1
# PUM1 PUF domain R4-PWQ = PUM1 PUF domain R4-PWQ (Homo sapiens, UniProt Q14671 828-1176, N971P;H972W)
# In short: as §1
# PUM1 PUF domain R4-FNG = PUM1 PUF domain R4-FNG (Homo sapiens, UniProt Q14671 828-1176, N971F;H972N;Q975G)
# In short: as §1
# PUM1 PUF domain R4-RHI = PUM1 PUF domain R4-RHI (Homo sapiens, UniProt Q14671 828-1176, N971R;Q975I)
# In short: as §1
sequence,measurement,setting,value
GGCUAGAACUAGUGGAUCCCCCGGCGCCCGGCGGCUCGAGCCCGGGUAAGUGUAAAUCGUCUGCAUGCCGCCGGGCGCCAUGCCUGCAGGUCGACUCUAGAAAACAUG,binding signal,PUM1 PUF domain R1-KWS,3.87 log2 enrichment (interaction score)
GGCUAGAACUAGUGGAUCCCCCGGCGCCCGGCGGCUCGAGCCCGGGUAAGUGUAAAUGGUCUGCAUGCCGCCGGGCGCCAUGCCUGCAGGUCGACUCUAGAAAACAUG,binding signal,PUM1 PUF domain R1-KAN,2.46 log2 enrichment (interaction score)
GGCUAGAACUAGUGGAUCCCCCGGCGCCCGGCGGCUCGAGCCCGGGUAAGUGUAUAUAGUCUGCAUGCCGCCGGGCGCCAUGCCUGCAGGUCGACUCUAGAAAACAUG,binding signal,PUM1 PUF domain R4-PWQ,5.05 log2 enrichment (interaction score)
same,binding signal,PUM1 PUF domain R4-FNG,4.34 log2 enrichment (interaction score)
same,binding signal,PUM1 PUF domain R4-RHI,3.1 log2 enrichment (interaction score)
